# Columns and labels:
# [1] = target: Sphingosine kinase 1 (Homo sapiens) (UniProt Q9NYA1); details: at 1 µM;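 also: mean SPHK1 inhibition value reported from the GSK PKIS kinase panel screen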
# [2] = target: T1, Sphingosine kinase 2 (Homo sapiens) (UniProt Q9NRA0); details: at 0.1 µM
# T1 sequence (whole entry): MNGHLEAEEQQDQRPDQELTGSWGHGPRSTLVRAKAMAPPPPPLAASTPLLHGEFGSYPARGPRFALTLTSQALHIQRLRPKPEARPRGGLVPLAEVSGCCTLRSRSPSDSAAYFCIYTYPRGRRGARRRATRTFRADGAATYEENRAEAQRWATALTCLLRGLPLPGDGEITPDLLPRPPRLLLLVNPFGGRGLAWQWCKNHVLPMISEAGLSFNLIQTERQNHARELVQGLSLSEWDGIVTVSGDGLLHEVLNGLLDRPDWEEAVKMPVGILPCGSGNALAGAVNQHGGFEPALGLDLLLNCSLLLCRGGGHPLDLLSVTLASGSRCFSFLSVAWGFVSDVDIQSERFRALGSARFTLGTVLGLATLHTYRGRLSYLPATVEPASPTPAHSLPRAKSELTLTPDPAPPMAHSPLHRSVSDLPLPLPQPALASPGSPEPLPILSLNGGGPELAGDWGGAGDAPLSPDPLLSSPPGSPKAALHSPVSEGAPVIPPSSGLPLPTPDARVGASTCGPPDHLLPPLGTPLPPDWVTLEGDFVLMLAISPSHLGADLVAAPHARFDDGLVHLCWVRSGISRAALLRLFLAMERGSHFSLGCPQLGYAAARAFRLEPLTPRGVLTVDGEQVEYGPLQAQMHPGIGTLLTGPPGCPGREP
# [3] = target: T1, Sphingosine kinase 2 (Homo sapiens); details: at 1 µM
# [4] = target: Casein kinase II subunit alpha (Homo sapiens) (UniProt P68400); details: at 0.1 µM
# [5] = target: Casein kinase II subunit alpha (Homo sapiens) (UniProt P68400); details: at 1 µM
# [6] = target: T2, Inhibitor of nuclear factor kappa-B kinase subunit alpha (Homo sapiens) (UniProt O15111); details: at 0.1 µM
# T2 sequence (whole entry): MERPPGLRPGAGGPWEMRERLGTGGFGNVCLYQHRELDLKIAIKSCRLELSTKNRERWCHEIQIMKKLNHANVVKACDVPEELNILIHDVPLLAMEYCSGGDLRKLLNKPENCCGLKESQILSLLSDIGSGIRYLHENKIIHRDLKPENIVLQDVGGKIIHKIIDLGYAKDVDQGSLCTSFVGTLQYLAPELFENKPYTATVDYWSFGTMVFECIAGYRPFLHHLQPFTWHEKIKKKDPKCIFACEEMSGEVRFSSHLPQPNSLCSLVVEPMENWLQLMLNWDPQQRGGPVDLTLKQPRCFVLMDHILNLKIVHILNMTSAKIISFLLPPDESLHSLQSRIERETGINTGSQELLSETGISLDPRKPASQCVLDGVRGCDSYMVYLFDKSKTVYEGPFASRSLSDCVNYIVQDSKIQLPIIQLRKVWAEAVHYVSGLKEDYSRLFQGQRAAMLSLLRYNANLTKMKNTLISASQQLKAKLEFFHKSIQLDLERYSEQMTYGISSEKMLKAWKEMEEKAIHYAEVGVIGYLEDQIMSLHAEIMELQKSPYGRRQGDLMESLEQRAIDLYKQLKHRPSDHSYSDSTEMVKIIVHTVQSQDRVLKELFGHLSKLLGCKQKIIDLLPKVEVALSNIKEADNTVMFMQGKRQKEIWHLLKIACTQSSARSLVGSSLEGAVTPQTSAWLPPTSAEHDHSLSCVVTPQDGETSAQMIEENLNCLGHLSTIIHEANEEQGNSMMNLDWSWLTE
# [7] = target: T2, Inhibitor of nuclear factor kappa-B kinase subunit alpha (Homo sapiens); details: at 1 µM
# [8] = target: T3, Inhibitor of nuclear factor kappa-B kinase subunit beta (Homo sapiens) (UniProt O14920); details: at 0.1 µM
# T3 sequence (whole entry): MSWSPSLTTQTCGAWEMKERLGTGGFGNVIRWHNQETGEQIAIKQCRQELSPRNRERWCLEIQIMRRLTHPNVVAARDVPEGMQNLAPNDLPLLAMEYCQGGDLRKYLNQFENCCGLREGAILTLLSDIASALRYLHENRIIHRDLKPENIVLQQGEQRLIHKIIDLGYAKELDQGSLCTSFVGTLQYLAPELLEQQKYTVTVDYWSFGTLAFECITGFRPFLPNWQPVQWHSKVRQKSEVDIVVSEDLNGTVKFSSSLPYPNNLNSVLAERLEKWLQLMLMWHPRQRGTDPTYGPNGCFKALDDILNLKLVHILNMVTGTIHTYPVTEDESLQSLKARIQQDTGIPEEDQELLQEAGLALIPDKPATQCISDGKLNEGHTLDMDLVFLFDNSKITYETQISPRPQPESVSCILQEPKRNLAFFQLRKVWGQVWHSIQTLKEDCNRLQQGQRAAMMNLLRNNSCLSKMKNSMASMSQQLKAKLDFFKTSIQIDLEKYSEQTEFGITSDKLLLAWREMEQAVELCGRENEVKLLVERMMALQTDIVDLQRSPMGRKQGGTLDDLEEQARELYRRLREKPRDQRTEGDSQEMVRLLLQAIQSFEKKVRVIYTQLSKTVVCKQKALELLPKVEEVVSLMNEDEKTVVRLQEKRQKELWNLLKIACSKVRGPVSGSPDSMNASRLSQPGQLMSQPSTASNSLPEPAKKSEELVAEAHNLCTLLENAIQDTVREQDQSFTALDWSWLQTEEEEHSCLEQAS
# [9] = target: T3, Inhibitor of nuclear factor kappa-B kinase subunit beta (Homo sapiens); details: at 1 µM
# [10] = target: T4, Inhibitor of nuclear factor kappa-B kinase subunit epsilon (Homo sapiens) (UniProt Q14164); details: at 0.1 µM
# T4 sequence (whole entry): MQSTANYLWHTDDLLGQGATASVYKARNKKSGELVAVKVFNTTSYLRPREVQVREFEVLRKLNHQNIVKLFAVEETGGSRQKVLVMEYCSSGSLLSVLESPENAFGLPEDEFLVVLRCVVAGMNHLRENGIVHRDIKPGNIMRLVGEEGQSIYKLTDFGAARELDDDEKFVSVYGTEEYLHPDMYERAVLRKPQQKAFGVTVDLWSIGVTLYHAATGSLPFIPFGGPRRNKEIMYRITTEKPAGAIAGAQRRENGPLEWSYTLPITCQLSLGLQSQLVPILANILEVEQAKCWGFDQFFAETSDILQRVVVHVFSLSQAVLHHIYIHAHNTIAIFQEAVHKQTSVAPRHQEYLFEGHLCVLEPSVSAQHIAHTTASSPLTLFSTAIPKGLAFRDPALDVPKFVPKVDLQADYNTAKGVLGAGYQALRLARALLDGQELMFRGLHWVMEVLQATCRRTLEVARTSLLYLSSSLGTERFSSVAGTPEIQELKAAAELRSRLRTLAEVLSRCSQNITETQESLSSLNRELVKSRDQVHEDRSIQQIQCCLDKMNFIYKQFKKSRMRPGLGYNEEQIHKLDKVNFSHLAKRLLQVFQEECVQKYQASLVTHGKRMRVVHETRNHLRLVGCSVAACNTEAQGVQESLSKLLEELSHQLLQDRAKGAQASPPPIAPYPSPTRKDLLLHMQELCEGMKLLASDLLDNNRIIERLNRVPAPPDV
# [11] = target: T4, Inhibitor of nuclear factor kappa-B kinase subunit epsilon (Homo sapiens); details: at 1 µM
# [12] = target: T5, Serine/threonine-protein kinase Nek1 (Homo sapiens) (UniProt Q96PY6); details: at 0.1 µM
# T5 sequence (whole entry): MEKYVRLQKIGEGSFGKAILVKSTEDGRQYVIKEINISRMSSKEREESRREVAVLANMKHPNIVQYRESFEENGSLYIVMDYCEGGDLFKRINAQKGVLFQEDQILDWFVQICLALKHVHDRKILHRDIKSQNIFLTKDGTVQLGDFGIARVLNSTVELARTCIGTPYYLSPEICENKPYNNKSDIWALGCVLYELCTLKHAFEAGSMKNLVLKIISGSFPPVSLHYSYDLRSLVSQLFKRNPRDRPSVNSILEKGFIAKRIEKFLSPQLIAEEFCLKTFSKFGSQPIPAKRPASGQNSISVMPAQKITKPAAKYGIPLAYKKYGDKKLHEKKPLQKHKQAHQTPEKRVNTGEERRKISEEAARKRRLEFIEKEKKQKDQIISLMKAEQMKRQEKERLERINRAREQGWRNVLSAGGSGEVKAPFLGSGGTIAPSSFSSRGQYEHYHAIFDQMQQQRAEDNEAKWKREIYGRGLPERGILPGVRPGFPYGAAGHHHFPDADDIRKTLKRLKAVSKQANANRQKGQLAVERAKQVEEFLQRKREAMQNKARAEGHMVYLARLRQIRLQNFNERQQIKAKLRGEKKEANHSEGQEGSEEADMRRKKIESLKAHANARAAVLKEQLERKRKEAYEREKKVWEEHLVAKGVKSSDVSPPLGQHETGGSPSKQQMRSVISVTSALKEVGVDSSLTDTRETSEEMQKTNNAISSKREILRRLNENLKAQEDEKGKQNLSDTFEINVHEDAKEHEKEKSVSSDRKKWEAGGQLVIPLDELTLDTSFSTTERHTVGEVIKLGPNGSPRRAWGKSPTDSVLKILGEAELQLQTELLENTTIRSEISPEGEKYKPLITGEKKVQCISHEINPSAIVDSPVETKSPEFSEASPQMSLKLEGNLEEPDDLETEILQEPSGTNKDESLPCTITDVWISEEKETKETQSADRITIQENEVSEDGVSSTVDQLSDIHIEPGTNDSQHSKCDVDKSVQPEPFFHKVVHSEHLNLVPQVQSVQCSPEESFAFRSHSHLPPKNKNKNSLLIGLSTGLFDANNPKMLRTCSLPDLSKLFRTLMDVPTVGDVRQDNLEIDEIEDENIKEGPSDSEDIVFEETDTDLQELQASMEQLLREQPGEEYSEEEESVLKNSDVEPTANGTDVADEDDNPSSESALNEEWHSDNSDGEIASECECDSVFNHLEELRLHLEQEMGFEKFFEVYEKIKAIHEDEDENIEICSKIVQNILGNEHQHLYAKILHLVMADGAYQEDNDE
# [13] = target: T5, Serine/threonine-protein kinase Nek1 (Homo sapiens); details: at 1 µM
# [14] = target: T6, Serine/threonine-protein kinase Nek2 (Homo sapiens) (UniProt P51955); details: at 0.1 µM
# T6 sequence (whole entry): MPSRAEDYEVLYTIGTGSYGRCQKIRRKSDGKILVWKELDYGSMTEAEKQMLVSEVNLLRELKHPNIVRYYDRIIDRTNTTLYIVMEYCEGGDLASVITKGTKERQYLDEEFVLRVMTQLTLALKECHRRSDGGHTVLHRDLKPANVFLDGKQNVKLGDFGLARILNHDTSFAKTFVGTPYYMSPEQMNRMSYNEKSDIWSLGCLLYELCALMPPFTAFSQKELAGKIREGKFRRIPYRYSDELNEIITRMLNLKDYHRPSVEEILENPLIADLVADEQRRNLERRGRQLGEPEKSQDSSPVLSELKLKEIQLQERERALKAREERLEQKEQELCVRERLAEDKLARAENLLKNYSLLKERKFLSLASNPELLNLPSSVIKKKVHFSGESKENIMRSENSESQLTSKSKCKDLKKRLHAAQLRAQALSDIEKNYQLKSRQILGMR
# [15] = target: T6, Serine/threonine-protein kinase Nek2 (Homo sapiens); details: at 1 µM
# [16] = target: Serine/threonine-protein kinase Nek6 (Homo sapiens) (UniProt Q9HC98); details: at 0.1 µM
# [17] = target: Serine/threonine-protein kinase Nek6 (Homo sapiens) (UniProt Q9HC98); details: at 1 µM
# [18] = target: Serine/threonine-protein kinase Nek7 (Homo sapiens) (UniProt Q8TDX7); details: at 0.1 µM
# [19] = target: Serine/threonine-protein kinase Nek7 (Homo sapiens) (UniProt Q8TDX7); details: at 1 µM
# [20] = target: T7, Serine/threonine-protein kinase Nek9 (Homo sapiens) (UniProt Q8TD19); details: at 0.1 µM;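 also: reported value is the mean percent inhibition of NEK9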
# T7 sequence (whole entry): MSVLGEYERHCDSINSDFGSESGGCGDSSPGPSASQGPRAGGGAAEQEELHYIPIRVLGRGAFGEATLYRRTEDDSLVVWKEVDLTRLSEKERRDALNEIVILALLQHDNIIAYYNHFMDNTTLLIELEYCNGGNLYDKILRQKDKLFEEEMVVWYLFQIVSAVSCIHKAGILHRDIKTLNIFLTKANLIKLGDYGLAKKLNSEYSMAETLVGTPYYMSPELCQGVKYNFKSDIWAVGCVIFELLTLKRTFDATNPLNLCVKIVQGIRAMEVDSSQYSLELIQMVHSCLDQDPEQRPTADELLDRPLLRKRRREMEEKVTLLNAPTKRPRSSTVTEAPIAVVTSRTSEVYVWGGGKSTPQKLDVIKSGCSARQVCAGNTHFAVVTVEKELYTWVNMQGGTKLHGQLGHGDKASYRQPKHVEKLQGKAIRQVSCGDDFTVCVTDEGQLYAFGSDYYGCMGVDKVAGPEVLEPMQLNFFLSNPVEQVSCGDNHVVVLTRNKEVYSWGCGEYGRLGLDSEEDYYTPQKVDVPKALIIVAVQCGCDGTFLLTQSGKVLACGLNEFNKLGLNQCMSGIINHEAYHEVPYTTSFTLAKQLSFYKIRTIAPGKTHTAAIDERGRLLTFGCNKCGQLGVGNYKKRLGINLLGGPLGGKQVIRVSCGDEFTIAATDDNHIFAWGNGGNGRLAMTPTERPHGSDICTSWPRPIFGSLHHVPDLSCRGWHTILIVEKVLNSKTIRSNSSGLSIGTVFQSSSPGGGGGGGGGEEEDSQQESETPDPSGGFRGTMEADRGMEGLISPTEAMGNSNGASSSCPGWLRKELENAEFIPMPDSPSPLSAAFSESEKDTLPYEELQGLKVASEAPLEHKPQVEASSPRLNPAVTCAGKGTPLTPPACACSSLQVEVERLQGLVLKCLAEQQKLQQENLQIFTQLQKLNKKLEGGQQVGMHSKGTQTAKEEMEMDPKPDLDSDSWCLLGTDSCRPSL
# Sequence of Casein kinase II subunit alpha (Homo sapiens) (P68400 whole entry, looked up): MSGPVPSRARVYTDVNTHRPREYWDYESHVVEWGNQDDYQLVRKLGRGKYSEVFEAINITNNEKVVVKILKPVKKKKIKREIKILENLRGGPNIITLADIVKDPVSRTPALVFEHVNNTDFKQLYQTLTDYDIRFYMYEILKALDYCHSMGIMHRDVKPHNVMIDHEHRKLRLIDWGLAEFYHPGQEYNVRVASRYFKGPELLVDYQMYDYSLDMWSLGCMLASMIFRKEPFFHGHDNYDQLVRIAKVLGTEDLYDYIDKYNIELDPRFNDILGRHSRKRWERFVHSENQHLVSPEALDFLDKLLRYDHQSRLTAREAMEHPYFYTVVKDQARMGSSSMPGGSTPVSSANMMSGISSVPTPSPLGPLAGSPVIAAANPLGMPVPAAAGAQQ
# Sequence of Serine/threonine-protein kinase Nek7 (Homo sapiens) (Q8TDX7 whole entry, looked up): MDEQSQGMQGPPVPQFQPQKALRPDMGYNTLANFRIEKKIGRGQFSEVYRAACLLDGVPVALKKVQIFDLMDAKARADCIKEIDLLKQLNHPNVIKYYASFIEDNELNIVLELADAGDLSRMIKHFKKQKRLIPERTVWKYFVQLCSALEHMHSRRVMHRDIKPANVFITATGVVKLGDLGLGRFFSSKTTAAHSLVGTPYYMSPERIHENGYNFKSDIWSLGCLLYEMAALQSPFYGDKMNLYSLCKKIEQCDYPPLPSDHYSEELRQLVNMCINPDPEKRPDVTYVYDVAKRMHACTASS
# Sequence of Serine/threonine-protein kinase Nek6 (Homo sapiens) (Q9HC98 whole entry): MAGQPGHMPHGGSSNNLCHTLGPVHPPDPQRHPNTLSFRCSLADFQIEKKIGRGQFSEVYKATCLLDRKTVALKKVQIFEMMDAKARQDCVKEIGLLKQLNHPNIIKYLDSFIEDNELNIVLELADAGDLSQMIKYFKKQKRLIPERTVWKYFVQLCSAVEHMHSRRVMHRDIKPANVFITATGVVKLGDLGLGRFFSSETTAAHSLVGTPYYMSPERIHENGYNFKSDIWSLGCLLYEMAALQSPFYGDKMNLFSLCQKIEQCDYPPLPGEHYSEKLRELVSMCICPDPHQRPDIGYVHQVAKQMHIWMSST
# Sequence of Sphingosine kinase 1 (Homo sapiens) (Q9NYA1 whole entry): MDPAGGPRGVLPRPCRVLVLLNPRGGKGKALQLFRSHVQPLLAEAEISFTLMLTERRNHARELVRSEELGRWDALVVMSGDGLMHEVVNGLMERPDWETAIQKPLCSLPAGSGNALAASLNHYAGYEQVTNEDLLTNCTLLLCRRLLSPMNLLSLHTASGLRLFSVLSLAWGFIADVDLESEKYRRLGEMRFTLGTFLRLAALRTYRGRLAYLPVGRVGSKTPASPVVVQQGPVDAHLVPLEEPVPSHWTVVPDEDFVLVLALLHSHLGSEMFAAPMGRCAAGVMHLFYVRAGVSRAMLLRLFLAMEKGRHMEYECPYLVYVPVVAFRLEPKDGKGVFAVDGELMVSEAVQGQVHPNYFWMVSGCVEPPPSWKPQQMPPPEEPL
structure (smiles),measurement,setting,value
COc1cccc(-n2ncc3c(N/N=C/c4ccc(C(=O)NCCN(C)C)cc4)ncnc32)c1,inhibition,[1],0.56%
same,inhibition,[2],0.23%
same,inhibition,[3],1.39%
same,inhibition,[4],31%
same,inhibition,[5],62.2%
same,inhibition,[6],1.29%
same,inhibition,[7],4.43%
same,inhibition,[8],1.09%
same,inhibition,[9],0.86%
same,inhibition,[10],-1.79%
same,inhibition,[11],-5.84%
same,inhibition,[12],2.06%
same,inhibition,[13],7.24%
same,inhibition,[14],0.16%
same,inhibition,[15],1.98%
same,inhibition,[16],1.11%
same,inhibition,[17],0.35%
same,inhibition,[18],3.99%
same,inhibition,[19],-1.23%
same,inhibition,[20],5.54%
